# Measured values reported in PubChem BioAssay.
# Unmarked numbers belong to inactive results. The rule behind the calls is not given here.
# Test system: Aerobactin synthetase IucA (Klebsiella pneumoniae hvKP1)
# Assay: Biochemical IucA enzyme inhibition primary screen of the Spectrum library (AID 1346200);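 note: 100% = wells without compound and 0% = wells lacking enzyme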
# Details: malachite green pyrophosphate, A620, at 8 µM, hits give low values
row,SMILES,activity remaining [%]
1,CC1=CC2C(C(C)C)CCC(C)(O)C2CC1 (centres undefined),89.3
2,CCOC(=O)OC(C)OC(=O)C1N2C(=O)C(NC(=O)[C@H](N)c3ccccc3)C2SC1(C)C (some centres undefined),104
3,COc1cc(OC)c2c(=O)c(-c3ccccc3)coc2c1,110
4,CC(=O)O[C@@H]1CC[C@@]2(C)C(CC[C@]3(C)C2CC=C2C4CC(C)(C)CC[C@]4(C(=O)O)CC[C@]23C)C1(C)C (some centres undefined),96.2
5,CC1(C)C(=O)C=C[C@@]2(C)C1C=C[C@]1(C)C2CC[C@@]2(C)[C@H](c3ccoc3)OC(=O)C3OC321 (some centres undefined),102
6,COc1cc(OC)c2c(OC)c(-c3ccc4c(c3)OCO4)c(=O)oc2c1,95.4
7,NCC(=O)CCC(=O)O,77.6
8,CC1=CC(=O)c2ccccc2C1=O,117
9,C=C1CC[C@H](O)C/C1=C/C=C1\CCC[C@]2(C)C([C@H](C)/C=C/[C@H](C)C(C)C)CC[C@@H]12 (some centres undefined),107
10,CC(=O)Oc1ccc2c(c1OC(C)=O)OCC1(O)Cc3c(cc(OC(C)=O)c(OC(C)=O)c3OC(C)=O)C21 (centres undefined),111
11,O=C1CC(c2ccc(O)cc2)Oc2ccccc21 (centres undefined),92
12,C[C@@H]1CC[C@@]23CCC4(C)[C@@](C=CC5[C@@]6(C)CC[C@H](O)C(C)(C)C6CC[C@]54C)(OC2=O)C3[C@H]1C (some centres undefined),99.4
13,CS(=O)(=O)OCCCCOS(C)(=O)=O,79.2
14,Nc1cc(-c2ccncc2)c[nH]c1=O,122
15,COc1cc2c(cc1OC)-c1c(oc3cc(O)cc(O)c3c1=O)CO2,90.7
16,O=C(O)/C=C(\CC(=O)O)C(=O)O,89.8
17,O=C1CC(c2ccccc2)Oc2ccccc21 (centres undefined),125
18,CC1(O)CC2C(CC1O)C2(C)C (centres undefined),125
19,CC1(C)C(=O)C=C[C@@]2(C)C1CC(=O)[C@]1(C)C2CC[C@@]2(C)[C@H](c3ccoc3)OC(=O)[C@H]3O[C@]321 (some centres undefined),116
20,CCC(=O)OCC(=O)[C@@]1(OC(=O)CC)[C@H](C)CC2C3C([C@@H](O)C[C@@]21C)[C@@]1(C)C=CC(=O)C=C1C[C@H]3Cl (some centres undefined),106

row,SMILES,activity remaining [%]
1,CCCc1nn(C)c2c(=O)[nH]c(-c3cc(S(=O)(=O)N4CCN(C)CC4)ccc3OCC)nc12,97
2,CC1(C)O[C@@H]2[C@@H](CO[C@@]3(COS(N)(=O)=O)OC(C)(C)O[C@@H]23)O1,115
3,CC(=O)O[C@H]1C[C@@H](O)C(C)(C)C2C[C@@H](OC(C)=O)[C@]3(C)C(CC[C@@]4(C)[C@H](c5ccoc5)OC(=O)C5OC543)[C@]21C (some centres undefined),104
4,COc1ccccc1OCC(O)CO (centres undefined),94.5
5,CC(=O)N[C@@H](Cc1c[nH]c2ccccc12)C(N)=O,122
6,COc1ccc(C2C(=O)c3ccccc3C2=O)cc1,119
7,CC(=O)N1CCCC1C(=O)O (centres undefined),106
8,CC(=O)[C@@]1(O)CCC2C3CCC4=CC(=O)CC[C@]4(C)C3CC[C@@]21C (some centres undefined),72.4
9,CC(C)=CCC/C(C)=C/CC/C(C)=C/CC/C(C)=C/CC/C(C)=C/CC/C(C)=C/CC/C(C)=C/CC/C(C)=C/CC/C(C)=C/CO,105
10,Cc1cc(C)cc(OCC2CNC(=O)O2)c1 (centres undefined),113
11,COc1ccc(C(=O)c2ccccc2O)c(O)c1,107
12,CC(CCC(=O)O)[C@H]1CCC2C3C(C[C@H](O)[C@@]21C)[C@@]1(C)CC[C@@H](O)C[C@H]1C[C@H]3O (some centres undefined),99.6
13,CC(CN(C)C)CN1c2ccccc2Sc2ccccc21 (centres undefined),101
14,COC(=O)Nc1nc2ccc(C(=O)c3ccccc3)cc2[nH]1,104
15,Oc1c(Cl)cc(Cl)c2cccnc12,113
16,C/C=C(/C)C(=O)O[C@H]1CC[C@@]2(C)[C@@H]3CC[C@H]4[C@]5(O)C[C@H](O)[C@@]6(O)[C@@H](CN7C[C@@H](C)CC[C@H]7[C@@]6(C)O)[C@]5(O)C[C@@]42OC13O,103
17,OC[C@H]1O[C@@H](O[C@@H]2[C@@H](CO)O[C@](O)(CO)[C@H]2O)[C@H](O)[C@@H](O)[C@H]1O,121
18,NC(=O)c1cccnc1,109
19,Clc1ccccc1CN1CCc2sccc2C1,109
